From PubChem BioAssay AID1159580 (chemical genetic matrix, 2015)
In all, about 5,500 compounds went through this assay and about 2,000 (36%) were called active. Inconclusive results (about 18%) are left out. Cut-off read from the data, not from the text of the source: active = normalized growth mostly below about 0.91 (no sharp cut-off); inconclusive = no clear call, values can overlap the other calls; inactive = mostly above about 0.92. Some of the results follow.

Test: chemical genetic growth profiling, strain panel (AID 1159580);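 note: tested at 20 µM; growth read once vehicle control cultures reached saturation at 30 °C; 1 = growth at the plate median or of vehicle wells; lower values mean less growth of the strain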
Settings: S. cerevisiae deletion strains, growth OD
[1] = locus YHR030C, strain SLT2, stronger effect = lower value
[2] = locus YJL095W, strain BCK1, stronger effect = lower value

Measured: normalized growth

O=C(O)CS
inactive: [1] 1.05 | locus YHR079C, strain IRE1, stronger effect = lower value 1.02 | [2] 1.04 | locus YJR066W, strain TOR1, stronger effect = lower value 0.941 | locus YLR113W, strain HOG1, stronger effect = lower value 1.07 | locus YNL183C, strain NPR1, stronger effect = lower value 1.02 | locus YOR231W, strain MKK1, stronger effect = lower value 1.08 | locus YPL256C, strain CLN2, stronger effect = lower value 1.05

O=C(O)CCC(=O)C(=O)O
inactive: locus YAL013W, strain DEP1, stronger effect = lower value 1.01 | locus YBR021W, strain FUR4, stronger effect = lower value 1.01 | locus YBR229C, strain ROT2, stronger effect = lower value 1.01 | locus YCL029C, strain bik1, stronger effect = lower value 1.03 | locus YDL035C, strain GPR1, stronger effect = lower value 1.03 | locus YDL074C, strain BRE1, stronger effect = lower value 1.05 | locus YDL101C, strain DUN1, stronger effect = lower value 1.02 | locus YDL185W, strain tfp1, stronger effect = lower value 1.03 | locus YDL192W, strain arf1, stronger effect = lower value 1.05 | locus YDR101C, strain arx1, stronger effect = lower value 1.05 | locus YDR162C, strain NBP2, stronger effect = lower value 1.02 | locus YDR318W, strain mcm21, stronger effect = lower value 1.01 | locus YDR388W, stronger effect = lower value 1.02 | locus YDR502C, strain sam2, stronger effect = lower value 1.03 | locus YEL061C, strain CIN8, stronger effect = lower value 1.01 | locus YER110C, stronger effect = lower value 1.03 | locus YER155C, strain BEM2, stronger effect = lower value 1 | locus YER167W, strain BCK2, stronger effect = lower value 1.01 | locus YGL078C, strain dbp3, stronger effect = lower value 1.02 | locus YGL086W, strain mad1, stronger effect = lower value 1 | locus YGL248W, strain PDE1, stronger effect = lower value 1.01 | locus YGR135W, strain pre9, stronger effect = lower value 0.987 | locus YGR229C, strain SMI1, stronger effect = lower value 1.03 | locus YGR252W, strain gcn5, stronger effect = lower value 0.942 | [1] 1.01 | locus YHR079C, strain IRE1 (second series), stronger effect = lower value 1.03 | locus YHR094C, strain hxt1, stronger effect = lower value 1.01 | locus YHR129C, strain ARP1, stronger effect = lower value 1.02 | locus YHR200W, strain rpn10, stronger effect = lower value 1 | locus YIL066C, strain RNR3, stronger effect = lower value 1.01 | locus YIL073C, strain SPO22, stronger effect = lower value 1.07 | locus YIL125W, strain kgd1, stronger effect = lower value 1.02 | locus YIR030C, strain dcg1, stronger effect = lower value 1.03 | [2] 1.02 | locus YJL134W, strain LCB3, stronger effect = lower value 1 | locus YJL168C, strain set2, stronger effect = lower value 1.01 | locus YJL187C, strain SWE1 (second series), stronger effect = lower value 1.02 | locus YJR043C, strain POL32, stronger effect = lower value 1.01 | locus YJR075W, strain HOC1, stronger effect = lower value 1 | locus YKL009W, strain mrt4, stronger effect = lower value 1.05 | locus YKL068W, stronger effect = lower value 1.01 | locus YKL085W, strain MDH1 (second series), stronger effect = lower value 1.01 | locus YKL085W, strain MDH1, stronger effect = lower value 1.01 | locus YKL190W, strain CNB1, stronger effect = lower value 1.01 | locus YKR001C, strain vps1, stronger effect = lower value 1.05 | locus YLR039C, strain RIC1, stronger effect = lower value 1.05 | locus YLR058C, strain SHM2, stronger effect = lower value 1.01 | locus YLR102C, strain apc9, stronger effect = lower value 1.01 | locus YLR262C, strain YPT6, stronger effect = lower value 1.05 | locus YLR268W, strain sec22, stronger effect = lower value 1.03 | locus YLR330W, strain CHS5, stronger effect = lower value 1.01 | locus YLR342W, strain FKS1 (second series), stronger effect = lower value 1.01 | locus YLR371W, strain rom2, stronger effect = lower value 1.01 | locus YLR418C, strain cdc73, stronger effect = lower value 1.02 | locus YML016C, strain PPZ1, stronger effect = lower value 1.01 | locus YML032C, strain rad52, stronger effect = lower value 0.995 | locus YML124C, strain tub3, stronger effect = lower value 1.02 | locus YMR078C, strain ctf18, stronger effect = lower value 1.03 | locus YMR223W, strain ubp8, stronger effect = lower value 1 | locus YMR307W, strain GAS1, stronger effect = lower value 1.05 | locus YNL067W, strain RPL9B, stronger effect = lower value 1.01 | locus YNL128W, strain TEP1, stronger effect = lower value 1.04 | locus YNL233W, strain BNI4, stronger effect = lower value 1.01 | locus YNL250W, strain rad50, stronger effect = lower value 1.03 | locus YNL271C, strain bni1, stronger effect = lower value 1.04 | locus YNL298W, strain CLA4, stronger effect = lower value 1.01 | locus YNL307C, strain MCK1, stronger effect = lower value 1.04 | locus YNR052C, strain pop2, stronger effect = lower value 1.02 | locus YOL012C, strain htz1 0.918 | locus YOL147C, strain pex11, stronger effect = lower value 1.02 | locus YOR061W, strain CKA2, stronger effect = lower value 1.01 | locus YOR069W, strain VPS5, stronger effect = lower value 1 | locus YOR136W, strain idh2, stronger effect = lower value 1.02 | locus YOR144C, strain elg1, stronger effect = lower value 1.02 | locus YOR184W, strain ser1, stronger effect = lower value 1.02 | locus YOR316C, strain cot1, stronger effect = lower value 1.02 | locus YPR119W, strain clb2, stronger effect = lower value 1.02 | locus YPR141C, strain kar3, stronger effect = lower value 1.02 | locus YPR163C, strain tif3, stronger effect = lower value 1.03 | locus YPR167C, strain met16, stronger effect = lower value 1.05 | strain wtn01, stronger effect = lower value 1.02
